# Measured values: PubChem BioAssay (NCI)
# This is part of a sample that, as a whole, favours compounds with a hit. Of some 83,000 tested, about 20% had one in any assay.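 Negative percent growth values reflect cell death: -40 means 40% of the cells present at the start died, and -100 means all died.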 Activity calls are given as the source filed them. Rule for the calls: active = growth percent below 10; inactive = the rest.
# Test system: HL-60(TB) leukemia
# Assay: NCI-60 one-dose screen, 48 h (100 = growth as untreated, 0 = no growth, -100 = all killed)
# Conditions: 10 µM unless noted
row,Structure (SMILES),growth
1,O=C(Nc1ccc2ncnc(Nc3ccc(Oc4cccc(F)c4)c(Cl)c3)c2c1)c1ccc(CN2CCOCC2)cc1,-11.3% (active)
2,O=C1c2ccccc2NC(c2cn(-c3ccccc3)nc2-c2cccs2)N1Cc1ccccc1 (stereo not given),-6.57% (active)
3,N#Cc1c(-c2ccc(Cl)cc2)nc(NCCO)[nH]c1=O,102% (inactive)
4,CCC(Br)(CC)C(=O)c1ccc(OCC(=O)O)c(Cl)c1Cl,111% (inactive)
5,COc1cc2c(/C=C3\C(=O)Nc4ccccc43)c(C(=O)O)[nH]c2cc1C,110% (inactive)
6,CN1C(=O)C2(SCC(C(=O)NCC(=O)OC(C)(C)C)N2C(=O)C2CCCCC2)c2ccccc21 (stereo not given),93.7% (inactive)
7,Cc1cc2nc(C(Cl)Cl)nc(-c3ccccc3)n2n1,-14.1% (active)
8,COc1ccc(Nc2ncc(Br)c(NCCCNC(=O)C3CCC3)n2)cc1,-12.8% (active)
9,O=c1oc2ccc(Cl)cc2c(=O)n1-c1ccc(I)cc1F,-46.3% (active)
10,O=C(Nc1cccc(-n2cc(-c3ccncc3)c(-c3ccc(Cl)c(O)c3)n2)c1)c1ccccc1,167% (inactive)
11,C=C(C)[C@@H]1CC[C@]2(C(=O)OC)CC[C@]3(C)[C@H](CC[C@@H]4[C@@](C)(CC/C(N)=N/O)[C@H](C(=C)C)CC[C@]43C)[C@@H]12,92.2% (inactive)
12,O=C(Nc1ccc(Br)c(Cl)c1)c1cc(F)ccc1O,-33.4% (active)
13,c1csc(-c2ccc(CNc3c4ccccc4nc4ccccc34)cc2)c1,-56.7% (active)
14,c1ccc(-c2oc(-c3ccccc3)c(CN3CCCCC3)c2CN2CCCCC2)cc1,27% (inactive)
15,O=C(O)c1c[nH]c2ccccc2c1=O,91.2% (inactive)
16,C/C(=N\NC(=O)CC#N)c1cc2cc(Cl)ccc2o1,99.4% (inactive)
17,NC1=CSC2=N/C(=C\c3ccc(Cl)cc3)C(=O)N12,39.9% (inactive)
18,O=C1C2=C(Nc3cc([N+](=O)[O-])ccc3N2)OC1c1c2ccccc2cc2ccccc12 (stereo not given),14.2% (inactive)
19,CCOc1cc(/C=C/C(=O)C(C(=O)/C=C/c2ccc(OC(=O)CNc3nc4ccccc4[nH]3)c(OCC)c2)C(=O)CNc2nc3ccccc3[nH]2)ccc1OC(=O)CNc1nc2ccccc2[nH]1,-44.4% (active)
20,O=C(Nc1ccc(F)cc1)Nc1ccc(CCO)cc1,101% (inactive)

row,Structure (SMILES),growth
1,Cc1cccnc1NC1OC(=O)c2ccccc21 (stereo not given),100% (inactive)
2,CCOC(=O)Nc1ccc2c3c(cccc13)-c1ccccc1-2,6.94% (active)
3,c1ccc(-c2nc(N3CCNCC3)c3oc(-c4ccccc4)nc3n2)cc1,-46.5% (active)
4,O=C(NC(Cc1nnc2n(Cc3ccccc3)c(=O)c3c4c(sc3n12)CCCC4)c1ccccc1)c1ccccc1 (stereo not given),-70.3% (active)
5,COC(=O)c1ccc(NC(=O)c2ccc(-c3cccc([N+](=O)[O-])c3)o2)cc1,101% (inactive)
6,CS(=O)(=O)c1ccc(N/N=C/c2c(-c3ccc(S(C)(=O)=O)cc3)[nH]c3ccc(F)cc23)cc1,-14.6% (active)
7,CCOC(=O)C1=C(C)N2C(=NC3=C(CCCC/C3=C\c3ccccc3)C2c2ccccc2)S1 (stereo not given),101% (inactive)
8,COc1ccc(C2=CC(c3cc(OC)c(OC)c(OC)c3)n3ncnc3N2)cc1 (stereo not given),-29.9% (active)
9,O=c1[nH]c(Nc2ccc(S(=O)(=O)O)cc2)nc2nc(Nc3ccc(NC(=S)Nc4ccccc4)cc3)nc(-c3ccc(O)cc3O)c12,120% (inactive)
10,CC(=O)Oc1cccc(OC(C)=O)c1OC(C)=O,103% (inactive)
11,CCOC(=O)C1=CCC(n2cc(C)c(=O)[nH]c2=O)O1 (stereo not given),89.8% (inactive)
12,O=C1Nc2ccccc2/C1=C/C(=O)c1ccc(N2CCOCC2)cc1,49.8% (inactive)
13,CN1CCN(Cc2ccc(NC(=O)c3cncc(C#Cc4cnc(N)cc4C#N)c3)cc2C(F)(F)F)CC1,4.46% (active)
14,COc1ccccc1/C=C/C(=O)CCC(=O)O,88.3% (inactive)
15,Cc1cc2oc(=O)cc(CP(=O)(O)O)c2cc1O,111% (inactive)
16,COc1cccc(C(=O)Cn2cc(/C=C(\C#N)S(=O)(=O)c3ccccc3)c3ccccc32)c1,102% (inactive)
17,Clc1nc(Cl)c2ncn(-c3ccccc3)c2n1,46.1% (inactive)
18,Cc1ccc(-c2nc(C#N)c(S(=O)(=O)N(C)C)o2)cc1,0.829% (active)
19,Nc1c(Br)cc2c(c1Br)Cc1cc(Cl)ccc1-2,100% (inactive)
20,CN(C)c1cccc2[nH]c(-c3[nH]ncc3Nc3ccnc(N)n3)nc12,-42.7% (active)
